A selection: hits, their analogues and other compounds. The true share with any hit is near 11%.
USP28 block – blocks human USP28 ubiquitin-rhodamine cleavage; purified USP28, Ub-rhodamine cleavage fluorescence, 30 min; inhibition, % at 25 µM; actives 3% (n = 47,000)
OTUD3 block – human OTUD3 deubiquitinase inhibition; actives 0.7% (n = 47,000); Q5T2D3; inhibition, % at 25 µM; purified OTUD3, Ub-rhodamine fluorescence, 2 h
Target sequence (Q5T2D3 whole entry, looked up): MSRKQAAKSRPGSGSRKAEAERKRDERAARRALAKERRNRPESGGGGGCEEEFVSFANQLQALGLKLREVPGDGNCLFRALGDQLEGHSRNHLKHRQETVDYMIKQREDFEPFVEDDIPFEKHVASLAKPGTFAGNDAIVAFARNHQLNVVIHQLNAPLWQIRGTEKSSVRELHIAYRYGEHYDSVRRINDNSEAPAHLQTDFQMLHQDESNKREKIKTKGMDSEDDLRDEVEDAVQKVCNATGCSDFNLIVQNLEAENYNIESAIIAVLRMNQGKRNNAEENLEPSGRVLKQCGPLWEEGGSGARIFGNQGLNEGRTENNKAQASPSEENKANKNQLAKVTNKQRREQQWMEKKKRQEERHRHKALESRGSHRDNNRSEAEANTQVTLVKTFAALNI
USP30 inh – human USP30 deubiquitinase inhibition. Q70CQ3. purified USP30, Ub-rhodamine cleavage fluorescence. inhibition, % at 25 µM. actives 5.3% (n = 47,000). AID 1645860
USP17 inh – human USP17-like deubiquitinase inhibition | actives 6.5% (n = 47,000) | purified USP17, Ub-rhodamine cleavage fluorescence, 3 h | A8MUK1 | inhibition, % at 50 µM
* hit, by the source's call; · = not tested or not shown. Cut-off read from the data, not from the text of the source: active = inhibition above about 30%; inactive = the rest.

SMILES	USP28 block	OTUD3 block	USP30 inh	USP17 inh
Cc1noc(-c2cccn(Cc3noc(-c4ccccc4C)n3)c2=O)n1	0	13	1	6
COCCCn1c(SCCc2ccccc2)nc2cc(OC)c(OC)cc2c1=N	-7	8	3	43*
O=C(NC(Cc1c[nH]c2ccccc12)c1nc2ccccc2[nH]1)c1ccccc1 (stereo not drawn)	-2	-22	-38	34*
COc1cccc(Nc2nc3c(S(=O)(=O)c4ccccc4)nnn3c3ccccc23)c1	·	4	·	85*
O=C(NCc1ccccc1)c1ccc2nn(CC(=O)N3CCc4ccccc4C3)c(=O)n2c1	-9	-2	-13	-7
CCCc1nc(SCC(=O)Nc2ccccc2)c2c(=O)n(C)c(=O)n(C)c2n1	12	16	31*	24
O=C1c2c(O)c(Cl)cc3c2[C@@]2(Oc4ccc(O)c5c4[C@]3(O2)[C@@H]2O[C@@H]2C5=O)[C@@H]2O[C@H]12	90*	89*	44*	80*
COCCn1cnc2c1c(=O)n(CC(=O)Nc1cccc(C(C)=O)c1)c(=O)n2Cc1ccccc1	-4	-8	-10	-9
Cc1ccccc1NC(=O)C(C)c1c(C)n[nH]c1C (stereo not drawn)	4	5	15	5
Cc1c(C)n2c(SCC(=O)Nc3cccc(Cl)c3)nnc2[nH]c1=O	3	9	18	11
Cc1ccc(OCc2nc3ccccc3n2CC(=O)Nc2ccc(C(F)(F)F)cc2)cc1	-2	0	38*	18
Cc1cccc(C(=O)Nc2c(C)nc3ccccn3c2=O)c1	6	9	15	14
O=C(Cc1ccc(-n2c(=O)[nH]c3ccccc3c2=O)cc1)N1CCN(c2ccccc2)CC1	5	-11	0	12
O=C(NCCc1ccccc1Cl)c1oc(=O)c2ccccc2c1-c1ccccc1	29	23	44*	19
CCCCc1nc(SCC(=O)Nc2cccc(C)c2)c2c3c(sc2n1)COC(C)(C)C3	0	-2	-1	2
O=C(Nc1ccc(-c2noc(C3CCC3)n2)cc1)N1CCCCCC1	15	1	6	2
Cc1noc(-c2ccccc2NC(=O)c2ccc(Cl)c(Cl)c2)n1	3	10	19	6
Cc1ccc(OCC(=O)Nc2onc3c2CCCC3)cc1	5	0	5	-11
CCOC(=O)c1noc2ncn(Cc3nc(-c4ccc(C)cc4)oc3C)c(=O)c12	13	6	35*	31*
COc1ccccc1N(C)S(=O)(=O)c1ccc(C(=O)Nc2cccc(-n3cnnn3)c2C)cc1	23	3	28	35*
Cc1ccc(CSc2nc3c(c(N4CC(C)OC(C)C4)n2)CCCC3)cc1 (stereo not drawn)	-15	-4	-3	-6
Cc1cccc(N2CCN(Cc3cc(=O)n4ccsc4n3)CC2)c1C	-13	-21	-177	-2
Cc1c2oc3c(C)ccc(C(=O)N[C@@H]4C(=O)N[C@H](C(C)C)C(=O)N5CCC[C@H]5C(=O)N(C)CC(=O)N(C)[C@@H](C(C)C)C(=O)O[C@@H]4C)c3nc-2c(C(=O)N[C@@H]2C(=O)N[C@H](C(C)C)C(=O)N3CCC[C@H]3C(=O)N(C)CC(=O)N(C)[C@@H](C(C)C)C(=O)O[C@@H]2C)c(N)c1=O	-40	-43	-158	35*
Cc1ccc(Cn2nnc3c(=O)[nH]c(C4CCN(S(=O)(=O)c5ccc(S(=O)(=O)NC6CC6)cc5)CC4)nc32)cc1	22	-10	43*	19
CC1=C(C(=O)N2CCOCC2)C(c2cccs2)n2c(nc3ccccc32)N1 (stereo not drawn)	-18	-17	-71	-15
SMILES	USP28 block	OTUD3 block	USP30 inh	USP17 inh
Cc1ccn2c(=O)cc(COc3cccc(NC(=O)COc4ccccc4C)c3)nc2c1	-44	-37	-271	-158
CC(C)CN[C@H]1CS(=O)(=O)C[C@@H]1S(=O)(=O)c1ccccc1	0	-2	10	3
Cc1nn(-c2ccccc2)c2[nH]c(=O)c(CNCC3CCCO3)cc12 (stereo not drawn)	-4	1	-18	9
Cc1ccccc1NC(=O)c1ccc(N2CCCCC2)nn1	-3	0	70*	47*
O=C(COC(=O)c1ccc(Cl)cc1)Nc1ccc2[nH]c(=O)[nH]c2c1	31*	16	74*	14
CCCc1noc(-c2ccc(-n3ncc(C(=O)N4CCCCC4)c3C)nc2)n1	29	20	38*	20
CCc1cccc(NC(=O)CCc2nc3c(C)nn(-c4ccccc4)c3n(C)c2=O)c1	-4	-1	-7	48*
Cc1ccc(Nc2nc(NCc3ccco3)c3ccccc3n2)cc1	67*	35*	60*	82*
C[C@H]1CCCC(=O)CCCCCc2cc(OCc3ccccc3)cc(O)c2C(=O)O1	4	11	32*	21
CCc1nnsc1C(=O)N1CCCC1c1cc(OC)ccc1OC (stereo not drawn)	-1	-2	2	2
CCc1nc(-c2ccc(C)c(S(=O)(=O)NCC(C)c3ccccc3)c2)no1 (stereo not drawn)	6	-4	8	-2
COc1ccc(-c2nnc(NC(=O)c3cccc(SC)c3)o2)cc1	0	12	15	-45
CC1(c2ccc3c(c2)CCC3)NC(=O)N(Cc2cc(=O)n3ccsc3n2)C1=O (stereo not drawn)	7	0	-31	33*
COc1ccc(-c2nc(Cn3nnc(C(=O)Nc4ccc(C)c(C)c4)c3N)c(C)o2)cc1	-2	1	8	80*
CC(C)c1nc(N2CCCC2=O)sc1C(=O)Nc1ccc(F)cc1	32*	-1	-5	4
O=C(Nc1c(C(=O)Nc2ccc(Cl)cc2)oc2ccccc12)c1ccccc1	2	-1	-12	-4
N#Cc1cccc(C(=O)Nc2ccc3c(N4CCCC4)ncnc3c2)c1	-1	8	9	1
COc1cnc(SCc2ccc(Cl)cc2)[nH]c1=O	2	-1	1	1
COc1ccc(C(=O)Nc2nc(-c3ccc4c(c3)NC(=O)CO4)c(C)s2)cc1OC	-4	-9	6	58*
O=C(Cn1nnc2ccccc21)Nc1nc(-c2ccc3c(c2)CCN3C(=O)c2ccccc2F)cs1	10	23	11	54*
Cc1cccc(S(=O)(=O)N2CCC(c3cc(N)on3)CC2)c1	-8	-6	-14	-3
O=C(Nc1nc2c(ccc3ccccc32)s1)c1cccc(Br)c1	13	3	65*	47*
O=c1[nH]c(C2CCN(S(=O)(=O)c3ccc(S(=O)(=O)NC4CC4)cc3)CC2)nc2c1nnn2Cc1cccc(Cl)c1	38*	2	42*	25
O=C(Nc1cc(-c2cccnc2)no1)c1ccc(F)c(F)c1	38*	13	-102	65*
N#Cc1cc([N+](=O)[O-])ccc1N1CCN(c2ccc(O)cc2)CC1	24	3	35*	32*
COc1ccc(C(O)c2nc(-c3ccc(Cl)cc3)cs2)cc1 (stereo not drawn)	27	11	13	6
Cc1cccc(C(=O)N2CCc3cc(-c4nc(NC(=O)CN5CCCC5)sc4C)ccc32)c1	11	2	-15	45*
CNc1nc(C)nc2c1oc1ccccc12	·	3	·	13
COc1ccc(OCC(=O)Nc2ccc(C)c(OCc3cc(=O)n4ccccc4n3)c2)cc1	-13	-9	-56	50*
COc1ccc(N2CCn3c(SCC(=O)Nc4cccc(F)c4)nnc32)cc1	9	14	34*	37*

Screens from PubChem BioAssay.
